Measurements: ChEMBL document CHEMBL3988442, “University of Dundee, Small-Polar-MMV Screening Library” (2021)
In all, about 48,000 compounds went through this assay and about 13,000 (27%) showed an effect of 50% or more. The list shows a part of the results.

These compounds were tested on Wolbachia pipientis (assay: Anti-Wolbachia Cell-Based Screen). Conditions: 5 µM.
Assay type: functional
Parameters: scale not given: in the data most compounds retested in dose-response had high values
`O=C(NCC(O)(c1cccs1)C1CC1)NC1CCCCC1` (stereo unspecified) was tested, and the “Percent Effect” value was 9.559%.
For `Cc1ccsc1CNC(=O)c1ccc(N2CCOC2=O)cc1`, the “Percent Effect” value was 25.75%.
`O=C(NCCSC1CCCC1)c1ccc(F)cc1F` was tested, and the “Percent Effect” value was 11.89%.
In the case of `CC(C)c1n[nH]c(C2CN(C(=O)CCCn3cccn3)CCO2)n1` (stereo unspecified), the “Percent Effect” value is reported as -13%.
`CCCOc1cccc(NC(=O)NC2CCc3nc(C)nn3C2)c1` (stereo unspecified) was tested, and the “Percent Effect” value was -22.59%.
With `N#CCc1ccc(OCC(=O)NS(=O)(=O)c2ccc(Br)s2)cc1` the “Percent Effect” value was -7.056%.
In the case of `CC(NC(=O)CCCc1ccc(Cl)cc1)c1n[nH]c(=O)[nH]1` (stereo unspecified), the “Percent Effect” value is reported as 26.11%.
With `Cc1nn(CN(Cc2ccsc2)C2CC2)c(=O)c2noc(C)c12` the “Percent Effect” value was 0.1409%.
In the case of `O=C(NC1CC(=O)N(C2Cc3ccccc3C2)C1)c1ccoc1` (stereo unspecified), the “Percent Effect” value is reported as -3.995%.
`Cn1cccc1C(=O)N[C@@H]1CN(CC2CC2)[C@@H]2COC[C@@H]21.O=C(O)C(F)(F)F` was tested, and the “Percent Effect” value was -18.52%.
For `CCN(CC)S(=O)(=O)c1cccc(C(=O)N(C)Cc2ccsc2)c1`, the “Percent Effect” value was 98.21%.
For `Cn1ccnc1COc1ccc(NC(=O)CCC2CCCO2)cc1` (stereo unspecified), the “Percent Effect” value was 7.737%.
In the case of `COCCc1noc(CNC2CCc3nc(C(C)C)nn3C2)n1` (stereo unspecified), the “Percent Effect” value is reported as -13.08%.
For `COc1cc(C(C)NCc2scnc2C)ccc1SC(F)F` (stereo unspecified), the “Percent Effect” value was -45.23%.
`CN(C)Cc1cn(CC2CCCN(c3nccc4occc34)C2)nn1` (stereo unspecified) was tested, and the “Percent Effect” value was -7.203%.
`CC(C)CN(CC(O)c1ccccc1)C(=O)Nc1nccs1` (stereo unspecified) was tested, and the “Percent Effect” value was 92.63%.
`Cc1occc1C(=O)N1CC[C@H]2C[C@@H](c3nnc(C4CC4)o3)O[C@@H]2C1` was tested, and the “Percent Effect” value was 109%.
With `CS(=O)(=O)N1C[C@@H]2CC[C@H](C1)N(C/C=C/c1ccc(F)cc1)C2` the “Percent Effect” value was -3.791%.
In the case of `NC(=O)C1CCN(C(=O)Cn2nc(-c3ccccc3)oc2=O)C1` (stereo unspecified), the “Percent Effect” value is reported as -8.478%.
In the case of `CCOc1nnc(CN2CCC(c3cc4ccccc4[nH]3)CC2)s1`, the “Percent Effect” value is reported as -12.75%.
`COCc1nn(Cc2ccc(Cl)s2)c(=O)o1` was tested, and the “Percent Effect” value was 85.2%.
For `CC1CCN(C(=O)CCN2Cc3ccccc3C[C@H]2C(N)=O)C1` (stereo partly specified), the “Percent Effect” value was -2.608%.
For `Cc1ccc2cc(C3(O)CCN(C(=O)CN4CCCC4)CC3)ccc2n1`, the “Percent Effect” value was -0.9065%.
In the case of `Cc1nn(C(C)C)c(C)c1S(=O)(=O)Nc1ccc(C(=O)O)c(Cl)c1`, the “Percent Effect” value is reported as 2.82%.
For `CS(=O)(=O)N1CCC(NC(=O)COc2ccccc2Cl)CC1`, the “Percent Effect” value was 111.5%.
In the case of `CCCN1CCC(Cc2noc(-c3[nH]cnc3C)n2)CC1`, the “Percent Effect” value is reported as 95.32%.
`Cl.Cn1ccnc1CNC(=O)c1cnc(C2CCNCC2)cn1` was tested, and the “Percent Effect” value was 74.03%.
With `Cc1n[nH]c(=O)c2c(NC(=O)CN3CCOCC3)oc(C)c12` the “Percent Effect” value was 3.045%.
With `O=C(Cc1ccc2c(c1)CCCC2)NCCc1ccccn1` the “Percent Effect” value was 0.3571%.
With `COc1ccccc1CNC(=O)C(C)N1CC(n2nc(C)cc2C)C1` (stereo unspecified) the “Percent Effect” value was -6.868%.
`Cc1c(C(=O)N(CCN(C)C)Cc2ccccn2)oc2ccccc12` was tested, and the “Percent Effect” value was -10.28%.
For `O=C(NCCC(O)c1ccco1)c1ccco1` (stereo unspecified), the “Percent Effect” value was -7.433%.
In the case of `Cc1cc(CNC(=O)CCc2ccc(S(N)(=O)=O)cc2)no1`, the “Percent Effect” value is reported as -2.333%.
For `CCN(Cc1c(C)nn(C)c1C)C(=O)C1COc2ccccc2C1` (stereo unspecified), the “Percent Effect” value was -5.134%.
With `CCN(CC)CC(=O)N1CCCCC1c1nc(C)cs1` (stereo unspecified) the “Percent Effect” value was 131.2%.
`Cc1cc(C)c(C(=O)NC(CN2CCCC2)c2ccccc2)c(=O)[nH]1` (stereo unspecified) was tested, and the “Percent Effect” value was 1.71%.
With `CCc1ncc2c(n1)CN(Cc1nc(-c3ccccn3)no1)CC2` the “Percent Effect” value was 1.522%.
For `Cc1c[nH]nc1C1CCCCN1C(=O)CCn1nccc1C` (stereo unspecified), the “Percent Effect” value was 91.05%.
For `COc1ccccc1CN1CC(OC)CN(C(=O)OCC(C)C)CC1=O` (stereo unspecified), the “Percent Effect” value was 116.7%.
With `Cn1cc(-c2nc(CNCCn3cccn3)cs2)cn1` the “Percent Effect” value was 1.057%.
In the case of `COc1ccc(Br)c(C(=O)NCCNc2ccc(C(F)(F)F)cn2)c1`, the “Percent Effect” value is reported as 2.511%.
`COC(=O)[C@@H]1Cc2c[nH]c3cccc(c23)[C@H](CC(C)C)N1` was tested, and the “Percent Effect” value was -15.46%.
In the case of `COCCN(C)C[C@H]1C[C@H](CO)CN(C(=O)c2ccc(=O)n(C)c2)C1`, the “Percent Effect” value is reported as 90.72%.
For `CN(Cc1ccc(F)cc1)C(=O)NCC1(N2CCOCC2)CCSC1` (stereo unspecified), the “Percent Effect” value was -20.26%.
`CCN(CC)[C@@H]1CN(S(=O)(=O)c2cn(C)cn2)[C@@H]2CCCO[C@H]12` was tested, and the “Percent Effect” value was -3.081%.
`Cc1ncnc2c1CCN(C(=O)c1cnccn1)CC2` was tested, and the “Percent Effect” value was 1.422%.
For `CCOCC(=O)N1CCC2(CC1)CC(c1ccccc1)CO2` (stereo unspecified), the “Percent Effect” value was 118.3%.
In the case of `CN(CCc1ccccn1)C(=O)C(c1cccnc1)N1CCOCC1` (stereo unspecified), the “Percent Effect” value is reported as 2.073%.
With `O=C(O)C(F)(F)F.O=C(O)C(F)(F)F.O=c1ccc2c(n1CCN1CCCC1)CCN(Cc1ccoc1)CC2` the “Percent Effect” value was -0.3339%.
For `COCCO[C@@H]1CCN(c2cc(OC)ncn2)[C@H]1Cc1cnn(C)c1`, the “Percent Effect” value was -2.108%.
With `CN(C)Cc1cnc(C2CCN(C(=O)c3ccc(F)cc3)C2)[nH]1` (stereo unspecified) the “Percent Effect” value was 127.5%.
For `COC(=O)c1cccc(C(=O)NCc2ccc3c(c2)CCCN3C)c1`, the “Percent Effect” value was 93.26%.
In the case of `CN1CCN(C(=O)CC2CCN(CCc3ccccn3)CC2)CC1`, the “Percent Effect” value is reported as -2.122%.
`CC(C)NC(=O)N1CCCn2cnc(CO)c2C1.O=C(O)C(F)(F)F` was tested, and the “Percent Effect” value was 89.15%.
With `CCCN(C(=O)CN1CCN(CC(C)O)CC1)C1=CCCCC1` (stereo unspecified) the “Percent Effect” value was -2.912%.
In the case of `O=C(O)C(F)(F)F.O=S(=O)(c1cccs1)N1CC[C@H]2[C@H]1CCN2CC1CC1`, the “Percent Effect” value is reported as -12.79%.
For `CC(C)Oc1cccc(CNC(Cc2ccsc2)c2nccs2)c1.Cl` (stereo unspecified), the “Percent Effect” value was 94.44%.
`c1cn(Cc2nnc(C3CCN(C4CCOCC4)CC3)n2C2CC2)cn1` was tested, and the “Percent Effect” value was 2.986%.
With `Cc1occc1C(=O)N1C[C@@H]2CCCO[C@@H]2[C@H](NS(C)(=O)=O)C1` the “Percent Effect” value was 108.4%.
With `O=C(NCCO)C1(CC2CC(c3ccc(F)cc3)=NO2)CCOCC1` (stereo unspecified) the “Percent Effect” value was 103.4%.
In the case of `CC(CCS(C)(=O)=O)NC(=O)NCc1ccc2c(c1)CCC2` (stereo unspecified), the “Percent Effect” value is reported as 5.194%.
`CCS(=O)(=O)c1ccc(N2CCC(NC(=O)c3cnn(C)c3)CC2)cc1` was tested, and the “Percent Effect” value was 0.7528%.
In the case of `CS(=O)(=O)NCC(=O)NCc1cccnc1-n1cnc2ccccc21`, the “Percent Effect” value is reported as 9.043%.
`CC(=O)NCC1CCN(c2cc(C(C)C)nc3ccnn23)CC1` was tested, and the “Percent Effect” value was -0.4994%.
In the case of `CN(C)C(=O)COCC1CN(C2CCC2)Cc2ncn(C)c21.O=C(O)C(F)(F)F.O=C(O)C(F)(F)F` (stereo unspecified), the “Percent Effect” value is reported as 85.57%.
For `NC(=O)c1noc(Cn2ncc3ccccc3c2=O)n1`, the “Percent Effect” value was -15.29%.
